Reference: PubChem BioAssay (Tox21)
Where “and” joins values, the source holds several entries; their conditions need not be identical. Identical values can stand only once. Inconclusive results are not listed. Some compounds were tested as several samples or in several runs, with calls that do not always agree. Calls of active or inactive are those of the source. Unless noted, calls follow the shape of the dose curve; as a rule, active = well fitted curve in the direction sought with a large enough effect in the repeat runs; inconclusive = weak or mixed curves; inactive = no such curve, though single readings can be large; an effect the other way counts as inactive or inconclusive.

What was measured:
[1] = qHTS assay to identify small molecule antagonists of the thyroid receptor (TR) signaling pathway - cell viability counter screen (AID 743064); also: nearly all actives have a fitted effect of over 50% in size
Outline: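 In rat pituitary GH3.TRE-Luc reporter cells co-exposed to compound and 1 nM T3 for 23.5 h, cytotoxicity was assessed with CellTiter-Fluor in the same wells, read by fluorescence.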

[2] = biological target: Estrogen receptor (Homo sapiens) (UniProt P03372); test: qHTS assay to identify small molecule antagonists of the estrogen receptor alpha (ER-alpha) signaling pathway (AID 743069; active = well fitted curve in the direction sought with a large enough effect in the signal ratio in the repeat runs, not every such curve was filed as active; the % refers to the signal ratio)
Outline: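 Screening used a UAS-driven beta-lactamase reporter integrated into HEK293 cells expressing ER-alpha, stimulated with 17beta-estradiol alongside test compounds over 18 hr at 37C; signal came from LiveBLAzer B/G FRET fluorescence.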

[3] = qHTS assay to identify small molecule antagonists of the estrogen receptor alpha (ER-alpha) signaling pathway - cell viability counter screen (AID 743074; calls by dose curve; also: nearly all actives have a fitted effect of over 45% in size; also: potency is read from the fitted curve at half-maximal effect)
[4] = biological target: Estrogen receptor (Homo sapiens) (UniProt P03372); test: qHTS assay to identify small molecule agonists of the estrogen receptor alpha (ER-alpha) signaling pathway (AID 743075; calls by dose curve)
[5] = biological target: Estrogen receptor (Homo sapiens) (UniProt P03372); test: qHTS assay to identify small molecule agonists of the estrogen receptor alpha (ER-alpha) signaling pathway using the BG1 cell line (AID 743079); also: nearly all actives have a fitted effect of over 20% in size; also: potency is read from the fitted curve at half-maximal effect
[6] = qHTS assay to identify small molecule antagonists of the estrogen receptor alpha (ER-alpha) signaling pathway using the BG1 cell line (AID 743080; calls by dose curve;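 also: BG1 cells stimulated with 17beta-estradiol alongside compound; series mostly up to about 70 µM; nearly all actives have a fitted effect of over 25% in size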)
Outline: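 Endogenous full-length ER-alpha in BG1-Luc-4E2 cells drives a stably integrated 4×ERE luciferase gene; compounds were tested against 17beta-estradiol over 21.5 h, with luminescence and multiplexed viability fluorescence recorded.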

[7] = qHTS assay to identify small molecule antagonists of the estrogen receptor alpha (ER-alpha) signaling pathway using the BG1 cell line - cell viability counter screen (AID 743081);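 also: compound given together with 17beta-estradiol as the ER stimulus; series mostly up to about 70 µM; nearly all actives have a fitted effect of over 45% in size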
Aromatase (Homo sapiens) = Aromatase (Homo sapiens) (UniProt P11511); test: qHTS assay to identify aromatase inhibitors (AID 743083); also: nearly all actives have a fitted effect of over 55% in size; also: potency is read from the fitted curve at half-maximal effect
[8] = qHTS assay to identify aromatase inhibitors - cell viability counter screen (AID 743084);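 also: cells stimulated with testosterone during compound exposure; nearly all actives have a fitted effect of over 55% in size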; also: potency is read from the fitted curve at half-maximal effect
[9] = qHTS assay to identify small molecule that activate the aryl hydrocarbon receptor (AhR) signaling pathway - cell viability counter screen (AID 743086);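 also: HepG2 liver cells carrying the AhR DRE luciferase reporter; series mostly up to about 70 µM; nearly all actives have a fitted effect of over 45% in size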
Outline: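 HepG2-AhR-luc (HG2L7.5c1) cells, 4000/well, were preincubated 5 h at 37C, exposed to compound in qHTS format for 24 hr at 37C, then given CellTiter-Fluor for 30 min; viability was read as fluorescence in the reporter wells.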

[10] = qHTS assay to identify small molecule antagonists of the peroxisome proliferator-activated receptor gamma (PPARg) signaling pathway - cell viability counter screen (AID 743194); also: nearly all actives have a fitted effect of over 55% in size
Outline: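 PPARg-UAS-bla HEK293H cells were plated, rested 5 h at 37 C, then treated with compounds plus rosiglitazone (50 nM final) for 17 h at 37 C; viability was then read by CellTiter-Glo luminescence after 30 min at room temperature.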

[11] = qHTS assay for small molecule agonists of the antioxidant response element (ARE) signaling pathway (AID 743202; active = well fitted activation curve with a large enough effect in the signal ratio in the repeat runs, not every such curve was filed as active; the % refers to the signal ratio; also: potency is read from the fitted curve at half-maximal effect)
Outline: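 Steps: seed ARE-bla HepG2 cells (2,000/well); incubate 5 h at 37 C; add compounds by pin tool; incubate 16 h at 37 C; add FRET substrate; read fluorescence after 2 h at RT.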

[12] = qHTS assay for small molecule agonists of the antioxidant response element (ARE) signaling pathway - cell viability counter screen (AID 743203; calls by dose curve; also: nearly all actives have a fitted effect of over 55% in size; also: potency is read from the fitted curve at half-maximal effect)
Outline: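 Viability counter screen: stably transfected ARE-bla HepG2 line, 16 hrs compound exposure at 37C/5% CO2, ATP-based CellTiter-Glo luminescence measured in the reporter wells.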

[13] = qHTS assay for small molecule activators of the heat shock response signaling pathway - cell viability counter screen (AID 743209); also: nearly all actives have a fitted effect of over 50% in size; also: potency is read from the fitted curve at half-maximal effect
Outline: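 Viability of HSE-bla HeLa cells is measured with CellTiter-Glo in the wells already used for the reporter read. Compound exposure lasts 5 h at 37 C, and luminescence is read after 30 min at room temperature.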

[14] = qHTS assay for small molecule activators of the heat shock response signaling pathway (AID 743210; active = well fitted activation curve with a large enough effect in the signal ratio in the repeat runs, with a control signal flat, not every such curve was filed as active; the % refers to the signal ratio;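 also: HeLa cells with beta-lactamase reporter driven by heat shock elements; series mostly up to about 63 µM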)
Outline: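 Activation of heat shock element-controlled beta-lactamase expression is measured in HeLa cells by LiveBLAzer FRET fluorescence, with compound exposure lasting 5 h at 37 C and substrate loading 2.5 h at room temperature.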

[15] = test system: thyroid hormone receptor (rat, GH3 cells); test: qHTS assay to identify small molecule agonists of the thyroid receptor (TR) signaling pathway (AID 743066; calls by dose curve)
[16] = biological target: Aryl hydrocarbon receptor (Homo sapiens) (UniProt P35869); test: qHTS assay to identify small molecule that activate the aryl hydrocarbon receptor (AhR) signaling pathway (AID 743085); also: nearly all actives have a fitted effect of over 15% in size; also: potency is read from the fitted curve at half-maximal effect;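 as to activation: HG2L7.5c1 human HepG2 liver cells with stably integrated DRE-driven firefly reporter; series mostly up to about 70 µM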
Outline: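 AhR agonist activity is inferred from enhanced light output of a DRE-controlled firefly luciferase reporter in HepG2 cells, measured with ONE-Glo following 24 h treatment at 37C.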

[17] = biological target: Peroxisome proliferator-activated receptor gamma (Homo sapiens) (UniProt P37231); test: qHTS assay to identify small molecule agonists of the peroxisome proliferator-activated receptor gamma (PPARg) signaling pathway (AID 743094; active = well fitted activation curve with a large enough effect in the signal ratio in the repeat runs, not every such curve was filed as active; the % refers to the signal ratio)
Outline: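 Reporter activation was scored by fluorescence of cleaved LiveBLAzer B/G substrate (1 h, room temperature) in PPARg-bla HEK293H cells previously treated 17 h at 37C with DMSO-dissolved compounds.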

[18] = biological target: Peroxisome proliferator-activated receptor gamma (Homo sapiens) (UniProt P37231); test: qHTS assay to identify small molecule antagonists of the peroxisome proliferator-activated receptor gamma (PPARg) signaling pathway (AID 743191; calls by dose curve; also: series mostly up to about 63 µM; nearly all actives have a fitted effect of over 30% in size)
Outline: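 GeneBLAzer PPARg UAS-bla HEK293H cells carrying a UAS-driven beta-lactamase reporter were plated at 3000 cells/well, preincubated 5 h at 37C, then given compound for 17 h at 37C; LiveBLAzer B/G FRET substrate was read after 1 h at room temperature.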

Measured: Potency

Sequence of Peroxisome proliferator-activated receptor gamma (Homo sapiens) (P37231 whole entry, looked up): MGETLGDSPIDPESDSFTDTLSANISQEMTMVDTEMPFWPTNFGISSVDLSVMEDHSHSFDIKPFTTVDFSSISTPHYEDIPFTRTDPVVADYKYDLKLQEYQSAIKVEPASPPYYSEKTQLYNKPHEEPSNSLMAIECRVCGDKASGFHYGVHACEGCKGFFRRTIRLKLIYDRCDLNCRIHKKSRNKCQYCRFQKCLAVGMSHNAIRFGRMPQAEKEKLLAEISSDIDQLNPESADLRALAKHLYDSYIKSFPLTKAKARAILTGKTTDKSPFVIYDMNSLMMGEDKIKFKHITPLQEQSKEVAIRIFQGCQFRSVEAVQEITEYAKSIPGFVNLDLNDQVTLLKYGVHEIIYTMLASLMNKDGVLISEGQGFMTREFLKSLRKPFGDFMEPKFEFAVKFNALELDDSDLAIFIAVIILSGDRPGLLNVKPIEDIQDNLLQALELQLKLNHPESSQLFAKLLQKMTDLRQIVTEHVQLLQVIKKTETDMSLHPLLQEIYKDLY
Sequence of Aryl hydrocarbon receptor (Homo sapiens) (P35869 whole entry, looked up): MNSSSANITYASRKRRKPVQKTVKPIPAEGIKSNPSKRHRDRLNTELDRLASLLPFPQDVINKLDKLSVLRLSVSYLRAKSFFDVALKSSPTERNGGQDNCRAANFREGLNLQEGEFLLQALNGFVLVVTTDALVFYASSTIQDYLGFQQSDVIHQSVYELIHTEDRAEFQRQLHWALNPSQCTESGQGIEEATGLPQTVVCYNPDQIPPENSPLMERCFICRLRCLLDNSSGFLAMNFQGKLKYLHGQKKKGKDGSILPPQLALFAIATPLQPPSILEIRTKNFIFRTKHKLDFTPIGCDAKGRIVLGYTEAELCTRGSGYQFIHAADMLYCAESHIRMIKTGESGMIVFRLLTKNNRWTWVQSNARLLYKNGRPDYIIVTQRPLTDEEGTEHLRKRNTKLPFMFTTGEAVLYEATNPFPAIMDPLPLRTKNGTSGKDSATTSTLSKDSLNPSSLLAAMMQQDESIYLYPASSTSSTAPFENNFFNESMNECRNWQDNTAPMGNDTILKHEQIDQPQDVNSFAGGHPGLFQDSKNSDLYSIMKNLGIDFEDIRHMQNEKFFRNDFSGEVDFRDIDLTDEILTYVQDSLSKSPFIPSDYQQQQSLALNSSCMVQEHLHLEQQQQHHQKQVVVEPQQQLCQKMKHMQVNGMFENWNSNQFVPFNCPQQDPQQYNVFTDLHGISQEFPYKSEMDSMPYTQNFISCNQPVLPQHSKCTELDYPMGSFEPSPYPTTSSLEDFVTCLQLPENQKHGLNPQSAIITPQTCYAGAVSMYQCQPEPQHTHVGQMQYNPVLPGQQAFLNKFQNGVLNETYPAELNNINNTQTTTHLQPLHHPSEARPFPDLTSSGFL
Sequence of Estrogen receptor (Homo sapiens) (P03372 whole entry, looked up): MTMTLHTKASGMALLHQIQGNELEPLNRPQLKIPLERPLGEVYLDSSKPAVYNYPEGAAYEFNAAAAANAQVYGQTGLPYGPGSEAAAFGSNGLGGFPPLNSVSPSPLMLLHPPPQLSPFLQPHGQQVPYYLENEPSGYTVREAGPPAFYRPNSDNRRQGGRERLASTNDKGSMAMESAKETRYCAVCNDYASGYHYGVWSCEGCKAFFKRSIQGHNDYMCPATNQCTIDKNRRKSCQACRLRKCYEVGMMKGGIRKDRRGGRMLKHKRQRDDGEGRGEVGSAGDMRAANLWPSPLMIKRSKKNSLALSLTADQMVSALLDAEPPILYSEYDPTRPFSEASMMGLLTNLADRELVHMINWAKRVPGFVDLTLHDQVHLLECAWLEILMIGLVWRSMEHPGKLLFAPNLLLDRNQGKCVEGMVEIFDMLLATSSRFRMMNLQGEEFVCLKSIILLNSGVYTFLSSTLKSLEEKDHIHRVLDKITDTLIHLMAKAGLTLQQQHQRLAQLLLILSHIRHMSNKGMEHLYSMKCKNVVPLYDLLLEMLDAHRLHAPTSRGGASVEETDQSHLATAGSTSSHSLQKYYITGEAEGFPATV
Sequence of Aromatase (Homo sapiens) (P11511 whole entry, looked up): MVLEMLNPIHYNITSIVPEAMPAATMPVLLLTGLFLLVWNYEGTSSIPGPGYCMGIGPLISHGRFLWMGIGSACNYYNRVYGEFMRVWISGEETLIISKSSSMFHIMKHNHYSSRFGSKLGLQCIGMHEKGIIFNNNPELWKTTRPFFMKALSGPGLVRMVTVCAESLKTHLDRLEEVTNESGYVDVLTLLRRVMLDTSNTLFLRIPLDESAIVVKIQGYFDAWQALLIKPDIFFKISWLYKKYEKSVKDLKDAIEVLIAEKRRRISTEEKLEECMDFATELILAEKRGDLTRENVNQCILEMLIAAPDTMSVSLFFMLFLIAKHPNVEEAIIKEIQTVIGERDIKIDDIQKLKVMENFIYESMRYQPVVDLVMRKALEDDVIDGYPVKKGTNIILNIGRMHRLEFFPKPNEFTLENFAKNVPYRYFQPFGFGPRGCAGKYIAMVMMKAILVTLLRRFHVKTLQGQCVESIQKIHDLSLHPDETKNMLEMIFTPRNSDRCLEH

OCCNCCO
17.4 µM (active) and inactive: [3]
not listed: [15] | [16] | [17] | [18]
inactive: all other assays above

COC(=O)C(C)Oc1ccc(Oc2ncc(C(F)(F)F)cc2Cl)cc1 (centres undefined)
not listed: [2] | [5] | [11] | [13]
inactive: all other assays above

NC[C@H](O)c1ccc(O)c(O)c1
not listed: [1] | [2] | [4] | [5] | [6] | [11] | [15]
inactive: all other assays above

C=CCOC(=O)C(=C)C
inactive: [1] | [15] | [7] | [9] | [10] | [11] | [12] | [14]

COCCOCCOCCO
not listed: [2] | [4] | [5] | [6] | [15] | [16] | [17] | [18]
inactive: all other assays above

CC(C)(Oc1ccc(Cl)cc1)C(=O)O
not listed: [1] | [2] | [4] | [5] | [6] | [15]
inactive: all other assays above

C=C[C@@]1(C)CC(=O)[C@]2(O)[C@@]3(C)[C@@H](O)CCC(C)(C)[C@@H]3[C@H](O)[C@H](OC(C)=O)[C@@]2(C)O1
24.5 µM (active) and inactive: [13]
active: Aromatase (Homo sapiens) 1.19 µM and 969 nM
not listed: [2] | [5] | [6] | [7] | [18]
inactive: all other assays above

Oc1c(Cl)ccc(Cl)c1Cl
not listed: [2] | [11] | [13]
inactive: all other assays above

O=C(O)c1ccc(O)cc1
not listed: [2] | [4] | [5] | [6] | [11] | [16]
inactive: all other assays above

Nc1cc([N+](=O)[O-])ccc1C(=O)O
inactive and 77 µM (active): [5]
not listed: [3] | [13] | [16]
inactive: all other assays above

Cc1ccc(C(C)(C)C)c(O)c1
not listed: [1] | Aromatase (Homo sapiens) | [8] | [16]
inactive: all other assays above

C[N+](C)(C)CCO
not listed: [2] | [4] | [5] | [13] | [14] | [18]
inactive: all other assays above

Nc1ccc(N)c(Cl)c1
active: [16] 54.4 µM and 15.4 µM | [11] 27.3 µM
61 µM (active) and inactive: Aromatase (Homo sapiens) | [8]
68.5 µM (active) and inactive: [12]
inactive: [1] | [15] | [3] | [6] | [7] | [9] | [10]

C=C1C[C@H]2[C@@H]3C=C(C)C4=CC(=O)CC[C@]4(C)[C@H]3CC[C@]2(C)[C@@]1(OC(C)=O)C(C)=O
active: [11] 17.6 µM and 29.8 µM
not listed: [4] | [13]
inactive: all other assays above

CN1CCOCC1
not listed: [2] | [4] | [5] | [6] | [10] | [16] | [17] | [18]
inactive: all other assays above

CC(C)[C@@H]1CC[C@@H](C)CC1=O
not listed: [2] | [4] | [5] | [6] | [15] | [18]
inactive: all other assays above
